# Test results taken from PubChem BioAssay AID588522 (NMMLSC, 2011).
# Hit rate of the full screen: of about 1,700 compounds, about 20 (1%) were called active. Shown is part of a subset that was picked to be rich in actives. Values without a mark were called inactive.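 How the source made its calls: active means inhibition above the screen-wide mean plus twice its standard deviation (cut at about 32% in these data); inactive means the rest.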
# Test system: Candida albicans drug resistance protein 1 (Cdr1) expressed in S. cerevisiae
# Test: Cdr1 pump blockade via Nile Red efflux – S. cerevisiae AD/CaCDR1, flow cytometry, cherry pick 1, singleplex, confirmation (AID 588522)
# Conditions: at 10 µM, active compounds read high
row,SMILES,inhibition
1,CC(C)C(=O)N1CCC2(CC1)Oc1ccc(F)cc1C(=O)C21CC(c2ccccc2)=NO1 (stereo unspecified),0.01%
2,CCOC(=O)CNC(=O)CSc1nnnn1-c1cc(C)ccc1C,-0.03%
3,Cc1csc(NC(=O)c2ccc(-c3ccc(Cl)cc3Cl)o2)n1,0.16%
4,Cc1cc(C)cc(NC(=O)C(OC(=O)c2ccc(O)cc2)c2ccccc2)c1 (stereo unspecified),-0.12%
5,CCOc1ccc2nc(Cl)c(C3CC(c4ccccc4)=NN3C(=O)c3cccs3)cc2c1 (stereo unspecified),0.11%
6,COc1ccc(-c2sc3ccccc3c2-c2ccc(OCCN3CCOCC3)cc2)cc1,-0.26%
7,O=C(CSc1nnc(-c2cccnc2)n1Cc1ccco1)c1ccc(Cl)c(Cl)c1,-0.04%
8,CCOc1ccc(/C=C2\SC(=S)N(NC(=O)c3ccncc3)C2=O)cc1OC,-0.06%
9,CCNc1c(NS(=O)(=O)c2ccc(C3CCCCC3)cc2)c(=O)oc2ccccc12,-0.2%
10,COc1ccc(C(=O)NC(=S)Nc2ccc(N3CCCC3)cc2)cc1OC,-0.15%
11,CC1CCc2c(sc(NC(=O)c3ccc(Cn4cc(Br)cn4)o3)c2C(N)=O)C1 (stereo unspecified),-0.03%
12,CC(/C=N/NC(=O)c1cc(-c2ccc3ccccc3c2)n[nH]1)=C\c1ccco1,-0.15%
13,CN=C(c1ccccc1)c1c(C)cccc1C,0.01%
14,O=C(Nc1ccc(NC(=O)c2cccs2)cc1)c1ccc2ccccc2c1,0.04%
15,O=C(/C=C/c1c(Cl)cccc1Cl)NCc1ccccc1,-0.01%
16,CCCCN1C(=O)/C(=C/C=C2/C=Cc3ccccc3N2CC)SC1=S,-0.08%
17,CCOC(=O)c1c(NC(=S)NC(=O)c2ccco2)sc2c1CCCC2,-0.31%
18,Cc1cccc(NC(=O)COc2ccccc2C)n1,-0.06%
19,O=C1NC(=O)C2C1C(c1ccc([N+](=O)[O-])cc1)=NN2Cc1ccccc1 (stereo unspecified),0.24%
20,COc1ccc2[nH]c3c(C)c4cc[n+](C)cc4c(C)c3c2c1,0.08%
21,Cc1nc2c(C(=O)NCc3ccc4c(c3)OCO4)c[nH]n2c(=O)c1Cc1ccccc1F,-0.08%
22,O=C(NCc1ccccc1)C(=O)NCC1OCCN1S(=O)(=O)c1ccc(Br)cc1 (stereo unspecified),-0.27%
23,CN(C)S(=O)(=O)c1cc(C(=O)Nc2ccn(C)n2)c(Cl)cc1Cl,-0.51%
24,O=C(Cc1ccc(Br)cc1)N1CCN(c2ccccn2)CC1,-0.06%
25,Cc1ccc2[nH]c3c(=O)n(CC(=O)NCCc4ccc(Cl)cc4)ncc3c2c1,0.27%
26,CCCc1nnc(SCC(=O)Nc2ccc(C(=O)OCC)cc2)o1,0.53%

row,SMILES,inhibition
1,CCCCCC(=O)Nc1ccc(C(=O)N/N=C/c2ccc([N+](=O)[O-])cc2)cc1,0.01%
2,COc1ccccc1/C=C/C=N/n1c(-c2ccc(Cl)cc2Cl)n[nH]c1=S,0.09%
3,Cc1oc2cc3oc(=O)ccc3cc2c1C,-0.1%
4,C[n+]1ccc(/C=C/c2c[nH]c3ccccc23)cc1,3.85%
5,Cc1ccc(OCc2cc(C(=O)N(C)CCc3ccccc3)no2)cc1C,-0.15%
6,CCCCOc1ccc(C(=O)NCC(=O)OCC(=O)c2c(N)n(C)c(=O)n(C)c2=O)cc1,106% (active)
7,Cc1ccc(N=C2NC(=O)/C(=C/C=C/c3ccco3)S2)cc1C,0.36%
8,COc1cccc(-c2sc3ccc(OC)cc3c2-c2ccc(OCCN3CCCCC3)cc2)c1,45.4% (active)
9,Cc1ccc(Cn2c(C)nc3c(c2=O)c2nc4ccccc4nc2n3Cc2ccco2)cc1,0.09%
10,Cc1ccc(Cn2nnc3c(=O)[nH]c(C4CCN(S(=O)(=O)/C=C/c5ccccc5)CC4)nc32)cc1,-0.06%
11,CC(/C=C/c1ccccc1)=N\NC(=O)C1CC1(C)c1ccccc1 (stereo unspecified),-0.03%
12,CCOc1ccc(C2/C(=C(/O)c3ccc4c(c3)CC(C)O4)C(=O)C(=O)N2CCCn2ccnc2)cc1 (stereo unspecified),0.05%
13,CCNC(=O)c1c(O)c2cccc3c2n(c1=O)CC3,-0.08%
14,Cc1cc(/C=N/NC(=O)CC2(C)OCCO2)c(C)n1-c1ccc(Cl)c(Cl)c1,0.13%
15,CSCCC(NC(=O)COc1ccccc1)C(=O)OCCOc1ccc(Br)cc1 (stereo unspecified),-0.03%
16,CN1CCN(S(=O)(=O)c2ccc(NC(=S)NC(=O)C3CC3)cc2)CC1,-0.08%
17,O=C(CNC(=O)c1ccc(-c2ccccc2)cc1)OCc1ccc(Cl)cc1,0.15%
18,CSCCC(NS(=O)(=O)c1ccc(C)cc1)C(=O)N1CCCC1 (stereo unspecified),-0.1%
19,CCCc1nc(N2CCN(C)CC2)c2sc(=S)n(-c3ccccc3)c2n1,0.07%
20,COc1ccc(C(=O)NC2CCCc3c2cnn3-c2cccc(C)c2C)c(OC)n1 (stereo unspecified),-0.29%
21,CCCCCCCCCCCCCCCC(=O)OC/C=C(C)/C=C/C=C(C)/C=C/C1=C(C)CCCC1(C)C,0.11%
22,O=C(CCCCCn1c(=O)[nH]c2ccccc2c1=O)NCCc1c[nH]c2ccccc12,-0.02%
23,CCn1c(/C=C/c2ccc([N+](=O)[O-])o2)nc2ccccc2c1=O,0.83%
24,O=S(=O)(c1ccccc1)N1CCc2ccccc21,0.54%
25,C=CCC[C@@H](Cc1ccc(F)cc1)C(=O)OC[C@H](Cc1c[nH]c2ccccc12)NC(=O)[C@@H](CC=C)CC(=O)N(CCO)Cc1ccccc1,0.17%
26,COc1ccc(NC(=S)N2CCc3cc(OC)c(OC)cc3C2)cc1,0.16%

row,SMILES,inhibition
1,O=C(Cc1ccccc1)NCC1OCCc2ccccc21 (stereo unspecified),-0.03%
2,COc1ccc2sc(-c3ccccc3OC)c(-c3ccc(OCCN4CCCC4)cc3)c2c1,4.57%
3,O=C(OCc1ccc(-c2ccccc2)cc1)c1cccc(O)c1,0.08%
4,COc1ccc(C(=O)C2CCCN(Cc3cccn3-c3ccccn3)C2)c(C)c1 (stereo unspecified),0.01%
5,Cc1c(CCOC(=O)CC23CC4CC(CC(C)(C4)C2)C3)sc[n+]1Cc1ccc([N+](=O)[O-])cc1,0.01%
6,Cc1cc(C(=O)Nc2ccc(C)c(S(=O)(=O)N3CCOCC3)c2)c2ccccc2n1,-0.08%
7,CCc1ccc(NC(=O)Cn2ncn3c(cc4ccccc43)c2=O)cc1,-0.23%
8,O=C(Cn1c(COc2ccccc2)nc2ccccc21)Nc1cc(Cl)c(Cl)cc1Cl,0.09%
9,CC12CCC(C(=O)N(c3cccc(Cl)c3)C1=O)C2(C)C (stereo unspecified),0.11%
10,NNC(=O)COc1ccc(C2SCCS2)cc1,-0.06%
11,COc1ccc(S(=O)(=O)N2CCOC2CNC(=O)C(=O)NCc2ccc(F)cc2)cc1 (stereo unspecified),0.04%
12,O=C(CN1C(=O)C2C3CCC(C3)C2C1=O)Oc1ccc2ccccc2c1 (stereo unspecified),-0.01%
13,COc1ccc(/C=C(\C#N)c2c[nH]c3ccccc23)cc1,-0.2%
14,Cc1nn(C)cc1C(=O)Nc1ccccc1Br,-0.09%
15,Cc1ccc2c(c1)NC(=O)[C@@]1(C)[C@@H](c3ccccc3)[C@H]3COc4ccc(Cl)cc4[C@@H]3N1C2=O,0.07%
16,C/C(N)=C(/C#N)C(=O)COC(=O)c1cc(-c2cccc(Br)c2)nc2ccccc12,0.12%
17,COc1cccc(NC(=O)CN(C)C(=O)/C=C/c2cc(OC)ccc2OC)c1,-0.15%
18,COc1ccc(C(=O)NC2CC(C)(C)Cc3c2cnn3-c2ccccc2)c(OC)c1 (stereo unspecified),-0.08%
19,CCOc1ccccc1/C=c1\sc2nc(-c3ccco3)nn2c1=O,0.21%
20,Cc1ccc(/C=C(\C#N)C(=O)Nc2cccc3ncccc23)o1,-0.54%
21,COc1ccccc1NC(=O)C1CCCN1S(=O)(=O)c1ccc(Cl)cc1 (stereo unspecified),-0.03%
22,Cc1nn(C)cc1N1C(=O)c2cccc3c(N)ccc(c23)C1=O,-0.53%
23,COc1ccccc1CSc1ncc(-c2ccc([N+](=O)[O-])cc2)[nH]1,-0.02%
24,CC[n+]1cc(C)ccc1/C=C/c1ccc(N(C)C)cc1,4.74%
